Experimental data taken from PubChem BioAssay (NCATS).
Several values for one entry are separate records, joined by “and”; a condition that tells them apart may be missing. Identical values can stand only once. Results filed as inconclusive are left out. Activity calls are given as the source filed them. Calls follow the shape of the dose curve; as a rule, active = well fitted cell-killing curve with a large enough effect; inconclusive = small, poorly fitted or top-dose-only effect, or effect the other way; inactive = no such curve, though single readings can be large or run the other way.

Assay: Viability qHTS for spleen associated tyrosine kinase inhibitor (SYKi) drug resistant MV4-11 cells (AID 1963824); also: nearly all actives have a fitted effect of over 35% in size
Conditions: SYKi-resistant MV4-11 viability, CellTiter-Glo, 72 h; series mostly up to 45 µM
How it was run: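 CellTiter-Glo luminescence, read 10 min after reagent addition, reports viability after a 72 hr compound exposure. Cells are an MV4-11 line made resistant to SYK inhibition, seeded at 500 per well onto compound-containing plates.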
Potency is read from the fitted curve at half-maximal effect.

For `CCC(C)C1NC(=O)C(C(C)=O)=C1O` (stereo unspecified), which Potency is on record?
The Potency was 29.8 µM (active).

With `CC(=O)O[C@H]1CC[C@@]2(CI)C(=CC[C@@H]3[C@@H]2CC[C@]2(C)C(=O)CC[C@@H]32)C1` as the compound, how does the Potency read?
The Potency was 20.6 µM (active).

With `C=C(C)C(=O)O[C@H]1[C@@H]2[C@H](C)C(=O)O[C@@H]2C[C@@H](C)[C@@H]2C=CC(=O)[C@]21C` as the compound, how does the Potency read?
The Potency was 1.14 µM (active).

Which Potency does the source give for `O=C1NC(=O)c2c1c1c3ccccc3[nH]c1c1[nH]c3ccccc3c21` here?
The Potency was 0.0517 µM (active).

For `Oc1ccc2[nH]cc(CCCCN3CC=C(c4ccccc4)CC3)c2c1`, which Potency is on record?
Its Potency is 10.6 µM (active).

Which Potency does the source give for `C=C(C)[C@@H]1CCC(C)=C[C@H]1c1c(O)cc(CCCCC)cc1O` here?
Its Potency is 16.6 µM (active).

For `CC(=O)O[C@H]1CC[C@H]2[C@@H]3CC[C@H]4CC(=O)C=C(C)[C@]4(C)[C@H]3CC[C@]12C`, which Potency is on record?
Its Potency is 11.6 µM (active).

For `O=C(C[C@@H]1NCCC[C@H]1O)Cn1cnc2ccccc2c1=O`, which Potency is on record?
Its Potency is 0.231 µM (active).

With `C[C@]12CC[C@H](OC3OC(CO)C(O)C(O)C3OC3OC(CO)C(O)C(O)C3O)C[C@@H]1CC[C@@H]1C2CC[C@]2(C)[C@@H](C3=CC(=O)OC3)CC[C@]12O` (stereo partly specified) as the compound, how does the Potency read?
Its Potency is 5.44 µM (active).

Which Potency does the source give for `CC[C@H]1C[C@@H]2CC[C@@H](O2)[C@@H](C)C(=O)O[C@H](CC)C[C@H]2CC[C@H](O2)[C@H](C)C(=O)O[C@@H](C)C[C@@H]2CC[C@@H](O2)[C@@H](C)C(=O)O[C@H](CC)C[C@H]2CC[C@H](O2)[C@H](C)C(=O)O1` here?
Its Potency is 0.0137 µM (active).

With `Cc1sc2c(c1C)C(c1ccc(Cl)cc1)=N[C@@H](CC(N)=O)c1nnc(C)n1-2` as the compound, how does the Potency read?
Its Potency is 82 nM (active) and 83.3 nM (active).
